Data on three sequences can be found in paper PMC8384837, “Expanding the binding specificity for RNA recognition by a PUF domain”.

The target of this test is PUM1 PUF domain R4-CCG (Homo sapiens, UniProt Q14671 828-1176, N971C;H972C;Q975G). The test can be described thus: yeast three-hybrid, YBZ-1, SC-Leu-His + 0.5 mM 3-AT, 4 days. Conditions: tags: N-Gal4 AD-HA kept; label: inside an RPR1-promoter hybrid RNA with tandem MS2 sites; ssRNA. The gist of the method:
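The interaction score is the log change in variant frequency from input to selection. Scores were computed in log2 with a pseudocount of 1 for absent variants, using Illumina sequencing of PCR-amplified repeat regions. The input came from four days on SC-Leu and the selection from four days on SC-Leu-His + 0.5 mM 3-AT. The cells were strain YBZ-1 (LexA–MS2 coat fusion, HIS3 reporter) co-expressing Pumilio-1 PUF domain libraries and matching RNA elements from a centromeric plasmid.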
For the sequence “GGCUAGAACUAGUGGAUCCCCCGGCGCCCGGCGGCUCGAGCCCGGGUAAGUGUACAUAGUCUGCAUGCCGCCGGGCGCCAUGCCUGCAGGUCGACUCUAGAAAACAUG”, the binding signal was 0.76 log2 enrichment (interaction score).

Consider “GGCUAGAACUAGUGGAUCCCCCGGCGCCCGGCGGCUCGAGCCCGGGUAAGUGUAAAUAGUCUGCAUGCCGCCGGGCGCCAUGCCUGCAGGUCGACUCUAGAAAACAUG”, for which the binding signal was 2.6 log2 enrichment (interaction score).

As for “GGCUAGAACUAGUGGAUCCCCCGGCGCCCGGCGGCUCGAGCCCGGGUAAGUGUAUAUAGUCUGCAUGCCGCCGGGCGCCAUGCCUGCAGGUCGACUCUAGAAAACAUG”, the binding signal is 1.84 log2 enrichment (interaction score).
